SARS PLpro yeast-1: qHTS of Yeast-based Assay for SARS-CoV PLP. 330,000 tested, 0.19% active. S. cerevisiae expressing SARS-CoV PLpro, growth rescue. Potency, µM (top dose mostly 32.9 µM), most hits filed as activators. AID 485353, 2010; calls by dose curve; further: nearly all actives have a fitted effect of over 55% in size
Pf growth 48h: Primary qHTS for delayed death inhibitors of the malarial parasite plastid, 48 hour incubation | P. falciparum luciferase growth in erythrocytes, 48 h | Potency, µM (titrated, usually from 28.7 µM), usual class: inhibitors | 310,000 tested, 5.9% active
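In quantitative HTS format, infected erythrocytes bearing luciferase-reporter parasites were treated for a single generation at 37 C. Luminescence after adding detection reagent served as the growth measure.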
Pf growth 96h: Primary qHTS for delayed death inhibitors of the malarial parasite plastid, 96 hour incubation. P. falciparum luciferase reporter growth, 96 h. Potency, µM (highest dose often 28.7 µM), hits mostly inhibitors. 320,000 tested, 6.9% active
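Readout is luminescence from an integrated firefly luciferase in P. falciparum. Red cells, 2% hematocrit and 0.05% parasitemia final, were cultured with compound through two parasite generations (96 hours) at 37 C, 5% CO2.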
Shiga inhibitor: A qHTS for Small Molecule Inhibitors of Shiga Toxin; Vero cells, Shiga toxin protein synthesis inhibition reporter; AID 2315, 2010; 290,000 tested, 9.2% active; inhibition, % at 38.7 µM; in the data active means inhibition mostly above about 28%, no sharp cut-off; inactive means mostly below about 43%
CHX counter: Cycloheximide Counterscreen for Small Molecule Inhibitors of Shiga Toxin; 300,000 tested, 12% active; AID 2314, 2010; max response, %; cell reporter, cycloheximide protein synthesis inhibition counterscreen; in the data active means max response mostly above about 13%, no sharp cut-off; inactive means mostly below about 14%; further: read at 38.3 µM for the half of the compounds with a filed dose
NS1 function inh: qHTS Assay for Inhibitors of Influenza NS1 Protein Function; Potency, µM (series often up to 46.1 µM); 270,000 tested, 0.4% active; calls by dose curve; further: actives are rising curves; nearly all actives have a fitted effect of over 50% in size
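In this qHTS, NS1 from influenza A is expressed in budding yeast, where it slows growth. Cells are switched from glucose to 2% galactose medium (pH 6.0, -URA), treated with compound, and growth recovery is read at OD600.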
SARS PLpro yeast-2: qHTS of Yeast-based Assay for SARS-CoV PLP: Hit Validation | calls only | AID 652038, 2013 | yeast expressing SARS-CoV PLpro, growth phenotype rescue | shares compounds with SARS PLpro yeast-1 | 1,000 tested, 19% active; call rule not given here
Of the large screens only hits and unclear results are named; the others gave an inactive call (follow-up assays come after a bar, where shown). An excerpt weighted towards active compounds, which were near 21% of everything screened. Unless noted, the call rests on the fitted dose curve; in most records, active means well fitted inhibition curve with a large enough effect; inconclusive means small, poorly fitted or top-dose-only effect, or another doubt; inactive means no such curve, though single readings can be large or run the other way.

NNc1nc2sc3c(c2c(=O)n1Cc1ccccc1)CCC3	none
COc1ccc(/C=C/C(=O)NCc2cn(C)nc2C)cc1COc1ccc(Br)cc1	SARS PLpro yeast-1 inconclusive, Pf growth 48h 3.7µM, Pf growth 96h inconclusive | SARS PLpro yeast-2 inactive
Cc1cc2nnc(SCC(=O)NCc3ccco3)n2c2ccccc12	none (no result: SARS PLpro yeast-1, Pf growth 48h, Pf growth 96h, Shiga inhibitor, CHX counter)
COc1cc(OC)cc(-c2nc3ccccc3c(=O)n2OC(=O)c2ccccc2C)c1	SARS PLpro yeast-1 inconclusive | SARS PLpro yeast-2 active
NC(=O)C1CCN(c2nc(-c3ccc4c(c3)OCCO4)cs2)CC1	Pf growth 48h inconclusive, Pf growth 96h inconclusive (no result: Shiga inhibitor, CHX counter, NS1 function inh)
O=C(CSc1nnc(CNC(=O)c2ccco2)o1)Nc1nc2ccccc2s1	Pf growth 96h inconclusive (no result: NS1 function inh)
Cc1cc(SCC(=O)N/N=C/c2ccc(O)cc2O)c(C)cc1Br	SARS PLpro yeast-1 10µM, Pf growth 48h inconclusive (no result: Pf growth 96h) | SARS PLpro yeast-2 inactive
COc1ccccc1-c1nnn(CC#N)n1	SARS PLpro yeast-1 inconclusive | SARS PLpro yeast-2 inactive
Cc1cc2c(s1)c1cnn(Cc3ccc(C)c(F)c3F)c(=O)c1n2C	none (no result: SARS PLpro yeast-1, Pf growth 48h, Pf growth 96h, NS1 function inh)
CC(C)(C)OC(=O)NN=C(c1ccc(O)cc1)c1ccc(O)cc1	Pf growth 96h inconclusive
Cc1ccc(C)c(NC(=O)C(=O)NCC2CCCN2S(=O)(=O)c2cccs2)c1 (stereo not drawn)	Pf growth 48h inconclusive (no result: Shiga inhibitor, CHX counter, NS1 function inh)
O=C(NCC(=O)N1CCN(c2ccccc2)CC1)c1ccco1	Pf growth 96h inconclusive
COc1ccc(NC(=O)NS(=O)(=O)c2ccc(C)cc2)cn1	none
CC(=O)Oc1ccc(C(=O)[C@H]2[C@H]3C(=O)N(c4ccc5ccccc5c4)C(=O)[C@H]3[C@@H]3C=CC=NN32)cc1	SARS PLpro yeast-1 3.2µM, CHX counter 37 | SARS PLpro yeast-2 inactive
O=C(NNC(=O)c1cc(Cl)ccc1O)c1cccc(S(=O)(=O)N2CCOCC2)c1	SARS PLpro yeast-1 inconclusive, Pf growth 48h inconclusive (no result: Shiga inhibitor, CHX counter, NS1 function inh) | SARS PLpro yeast-2 active
CCOc1cc(C(=O)NC(=S)Nc2ccc(Cl)c(C(=O)O)c2)cc(OCC)c1OCC	none
COc1ccc(OC)c(C2/C(=C(/O)c3ccc(C)cc3)C(=O)C(=O)N2Cc2ccco2)c1 (stereo not drawn)	SARS PLpro yeast-1 10µM | SARS PLpro yeast-2 inactive
COCc1c(C(=O)NC2CCCCC2)sc2cccc(F)c12	none (no result: Shiga inhibitor, CHX counter, NS1 function inh)
CCc1ccc(C(=O)NNC(=O)[C@H](C)NC(=O)c2ccco2)cc1	none (no result: Pf growth 48h, Pf growth 96h, Shiga inhibitor, CHX counter, NS1 function inh)
Cc1occc1C(=O)N/N=C/c1ccc(Cl)c([N+](=O)[O-])c1	SARS PLpro yeast-1 inconclusive, Shiga inhibitor 56, CHX counter 37 | SARS PLpro yeast-2 inconclusive
COc1ccc(Cl)cc1NC(=O)CSc1nnc(CN2CCOCC2)n1-c1ccc(Cl)cc1	Pf growth 48h inconclusive (no result: Pf growth 96h)
O=C(CN1C(=O)NC2(CCc3ccccc32)C1=O)Nc1cc(C(F)(F)F)ccc1N1CCOCC1 (stereo not drawn)	Pf growth 48h inconclusive, Pf growth 96h inconclusive
O=C(CP(=O)(c1ccccc1)c1ccccc1)N/N=C/c1cc(Br)cc(Br)c1O	SARS PLpro yeast-1 2.5µM | SARS PLpro yeast-2 active
COc1ccc(OC)c(-c2cc(C(=O)Nc3c(C)nn(Cc4ccc(Cl)cc4)c3C)no2)c1	Pf growth 48h inconclusive
CCC(=O)NC(=S)Nc1ccc(NC(=O)c2ccc(OC)cc2)cc1	Pf growth 96h inconclusive
O=C(NN1C(=O)/C(=C/c2ccc(O)c(O)c2)SC1=S)c1ccccc1	SARS PLpro yeast-1 inconclusive, Pf growth 96h 10µM | SARS PLpro yeast-2 inactive
N#CC1C(=O)NC(N2CCN(c3ccccc3)CC2)=NC12CCCCC2 (stereo not drawn)	SARS PLpro yeast-1 16µM, NS1 function inh inconclusive | SARS PLpro yeast-2 inactive
Cc1ccc(SCC(=O)N/N=C/c2ccco2)cc1	Pf growth 48h inconclusive, Pf growth 96h inconclusive
Cc1cc(NC(=O)c2cccc([N+](=O)[O-])c2)no1	none
Cc1c(O)c2cccnc2[nH]c1=O	SARS PLpro yeast-1 3.5µM | SARS PLpro yeast-2 inactive
CC1CCN(c2c([N+](=O)[O-])nn(-c3ccc4c(c3)OCCO4)[n+]2[O-])CC1	SARS PLpro yeast-1 4µM, Shiga inhibitor 162, CHX counter 61 (no result: Pf growth 48h, Pf growth 96h) | SARS PLpro yeast-2 inactive
COc1ccccc1C1NC(=O)NC(C)=C1C(=O)OC1CCCC(C)C1 (stereo not drawn)	NS1 function inh inconclusive
CC1CCN(S(=O)(=O)c2cccc(C(=O)N3CCN(c4ccc(F)cc4)CC3)c2)CC1	Pf growth 48h inconclusive, Pf growth 96h inconclusive
CC(Oc1ccccc1)C(=O)Nc1ccc(NC(=O)c2ccccc2)cc1 (stereo not drawn)	Pf growth 48h inconclusive
Cc1ccnc(NC(=O)c2cccc(S(=O)(=O)N3CCN(c4ccc(F)cc4)CC3)c2)c1	Pf growth 48h inconclusive, Pf growth 96h inconclusive (no result: Shiga inhibitor, CHX counter, NS1 function inh)
CC1(c2ccc([N+](=O)[O-])cc2)NC(=O)NC1=O (stereo not drawn)	none
CC(CC(=O)Nc1ccc(F)c([N+](=O)[O-])c1)c1ccccc1 (stereo not drawn)	SARS PLpro yeast-1 inconclusive | SARS PLpro yeast-2 inactive
CCOC(=O)C1(CCc2ccccc2)CCN(Cc2cc(OC)c(OC)cc2OC)CC1	Pf growth 48h inconclusive
COc1ccc(CC2=C(O)c3ccccc3C(=O)C2=O)cc1	none
COCCNc1nc2nonc2nc1N(C)Cc1cccc2cnccc12	none
Cc1nc2ccc(NC(=O)c3ccc([N+](=O)[O-])cc3[N+](=O)[O-])cc2s1	Pf growth 48h inconclusive, Pf growth 96h inconclusive (no result: NS1 function inh)
O=C(Cc1cc(=O)[nH]c(=O)[nH]1)N1CCN(C(=O)c2ccco2)CC1	SARS PLpro yeast-1 1.8µM | SARS PLpro yeast-2 inactive
Nc1cc(=O)[nH]c(SCC(=O)Nc2cc(S(=O)(=O)N3CCCCC3)ccc2Cl)n1	Pf growth 48h inconclusive, Pf growth 96h inconclusive (no result: Shiga inhibitor, CHX counter, NS1 function inh)
Cn1c(=O)c2c(nc(SCc3nc(N)nc(N4CCCCC4)n3)n2C)n(C)c1=O	SARS PLpro yeast-1 inconclusive, Pf growth 96h inconclusive | SARS PLpro yeast-2 inactive
O=C(CSc1nc2ccccc2c(=O)[nH]1)Nc1ccc(N2CCOCC2)c(Cl)c1	none
COc1ccc(C(=O)N2CCC(C(=O)N3CCN(Cc4ccccc4)CC3)CC2)cc1	none
COc1ccc(C(=O)NCC(=O)N2CCCC(C(F)(F)F)C2)cc1OC (stereo not drawn)	Pf growth 96h inconclusive (no result: Shiga inhibitor, CHX counter, NS1 function inh)
CCOc1ccc(C(=O)Nc2ccc(NC(=O)c3cccs3)cc2)cc1[N+](=O)[O-]	SARS PLpro yeast-1 4µM | SARS PLpro yeast-2 active
O=C(COC(=O)c1ccc(S(=O)(=O)N2CCCCCC2)cc1)NCc1ccc(F)cc1	SARS PLpro yeast-1 inconclusive, Pf growth 48h inconclusive (no result: Shiga inhibitor, CHX counter, NS1 function inh) | SARS PLpro yeast-2 active
O=C(CCc1c[nH]c2ccccc12)OCc1ccc(Br)cc1	Pf growth 96h inconclusive
Cc1cc(C(C)(C)C)c(OCCCN2CCOCC2)c(C(C)(C)C)c1	none (no result: SARS PLpro yeast-1, Pf growth 48h, Pf growth 96h, Shiga inhibitor, CHX counter)
